Compound activity: PubChem BioAssay, several laboratories
Hits are enriched below; roughly 1.4% of the tested compounds scored in any of these assays.
p-CIP stab down = lowers stability of the mouse p/CIP coactivator protein. Q05BA5. F442A p/CIP-EGFP cells, EGFP fluorescence, 16 h. decrease of EGFP signal, % at 10 µM. 290,000 tested, 0.01% active. AID 1984;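 active = EGFP signal decrease of at least 30% at 10 µM or well 3 SD below plate mean, unless failing retest; inactive = the rest, including hits failing retest or dose response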
14-3-3 Bad inh = disrupts binding of bovine 14-3-3 zeta to phospho-Bad peptide; inhibition, % at 21.7 µM; AID 781; 220,000 tested, 0.71% active; P63103; TR-FRET 14-3-3zeta/Dy647-pBad peptide displacement, 1 h;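 active = inhibition above about 70%, limit read from the data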;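 note: 0% = full 14-3-3 plus peptide FRET controls and 100% = background without 14-3-3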
Target sequence (P63103 whole entry, looked up): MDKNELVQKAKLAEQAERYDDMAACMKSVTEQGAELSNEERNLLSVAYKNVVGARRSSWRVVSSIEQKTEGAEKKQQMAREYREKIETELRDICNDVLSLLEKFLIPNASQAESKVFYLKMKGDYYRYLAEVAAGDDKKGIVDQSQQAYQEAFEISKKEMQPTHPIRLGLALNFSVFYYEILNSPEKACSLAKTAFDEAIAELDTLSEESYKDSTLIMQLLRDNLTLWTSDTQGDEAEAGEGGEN
MsrA inh = inhibitors of bovine MsrA; 360,000 tested, 0.75% active; inhibition, % at 15.5 µM; purified bovine MsrA, absorbance read-out; AID 651718; in the data active = inhibition above about 4.5%;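 note: 0% = vehicle wells with enzyme and 100% = reference inhibitor wells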
MsrA act = activates bovine MsrA enzyme; purified bovine MsrA, absorbance read-out; activation, % at 10.6 µM; 360,000 tested, 0.3% active; in the data active = activation above about 7.5%;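 note: 0% = vehicle and 100% = reference activator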
* = called active by the depositor; · = not tested or not shown; [ ] = another dose, or the depositor's remark.

SMILES	p-CIP stab down	14-3-3 Bad inh	MsrA inh	MsrA act
Cc1ccc2nc(-c3ccc(F)cc3)c(Cc3ccsc3)n2c1	·	·	1	·
CCCc1nc(SCC(=O)NNC(=O)c2ccc(OC)cc2)c2ccccc2n1	1	98*	2	-5
N#Cc1c(/N=C/c2ccccc2)oc(-c2ccccc2)c1-c1ccccc1	-10	-4	0	-3
CCc1nnc(N/N=C/c2c(Cl)cccc2Cl)n1N	-8	10	0	5
c1ccc(-c2ccc(OCCOCCn3cncn3)cc2)cc1	2	73*	-2	-3
NC(=S)NN=C1Cc2cccc3cccc1c23	·	·	1	1
CC1CCCC(NC(=O)C2CCC(CNc3c(N4CCCCC4)c(=O)c3=O)CC2)C1C (stereo not drawn)	10	90*	2	0
CC(C)[C@H](NC(=O)C1CCCC1)C(=O)N1CCC[C@H]1C(=O)NCCc1ccccc1Cl	·	·	-1	·
O=C(CSc1nnc(COc2ccc(Cl)cc2)o1)Nc1ccc(N2CCOCC2)cc1	·	·	2	-4
C=CCc1cc(C)ccc1OCCOCCn1ccnc1	-5	1	0	-5
O=c1/c(=C\c2cc([N+](=O)[O-])cc([N+](=O)[O-])c2O)sc2nc3ccccc3n12	9	75*	·	-4
C[C@@H]1COc2cccc(NCCO)c2S(=O)(=O)N1	·	·	0	·
CCOc1ccc(C2C(C(=O)Nc3ccc(F)cc3)=C(C)Nc3nc(CCCO)nn32)cc1 (stereo not drawn)	0	77*	0	-3
O=C(c1nc2nc(-c3ccccc3)cc(C(F)(F)F)n2n1)N1CCCCC1	4	2	1	-4
C=CCNCCOCCOc1ccc(C)cc1[N+](=O)[O-]	-6	75*	0	-3
COC(=O)[C@]12C[C@H](CC(=O)NCCc3ccccc3OC)C(=O)N(CCC3=CCCCC3)C1=C[C@H](C(C)(C)C)O[C@@H]2C	·	·	0	·
Cc1cccc(C2Nc3ccccc3C(=O)N2NC(=O)c2ccc([N+](=O)[O-])cc2)n1 (stereo not drawn)	-8	74*	0	-9
O=C(Nc1ccc2oc(-c3ccc(Cl)c(Cl)c3)nc2c1)c1ncn[nH]1	-4	75*	1	-2
Cc1ccc(-c2nnn3c2nc(Cl)c2ccccc23)cc1	12	91*	0	-4
COc1cc(S(=O)(=O)Nc2ccc(C)cc2)ccc1N=Cc1c(C)c(C#N)c(=O)n(C)c1O	-19	-4	3	-7
CCc1nc(OCCN(CC)CC)c2oc3ccccc3c2n1	-4	80*	-1	-1
CCCCn1nnnc1C(c1ccccc1)N1CCN(C(=O)c2ccco2)CC1 (stereo not drawn)	·	·	2	-3
COC(=O)CC#C[C@@H](C)[C@H](NS(=O)(=O)c1ccc(C)cc1)C(C)(C)C	·	·	1	·
Cc1cc(C)c(S(=O)(=O)N2CCOCC2)c(C)c1N(C)S(=O)(=O)c1ccccc1	-45	·	-1	-3
CN(C)c1ccc(NC(=O)CN2CCC(N3CCCCC3)CC2)cc1	-1	75*	-1	0
SMILES	p-CIP stab down	14-3-3 Bad inh	MsrA inh	MsrA act
O=[N+]([O-])c1ccc2ncnc(Nc3ccc4c(c3)OCCO4)c2c1	-7	-2	1	-1
CC1=C(C(=O)N2CCc3ccccc32)C2(CCC(C)CC2)OC1=O (stereo not drawn)	-4	84*	1	-13
COc1ccc(/C=C\c2nc(=O)c3ccccc3o2)cc1	4	8	4.7*	-5
CCN(CC)S(=O)(=O)c1ccc(C(C)NC(=O)C2CCCN2C(=O)c2cccs2)cc1 (stereo not drawn)	·	·	0	-1
CCCCCCCCCCCCCCCCn1cc[n+](CC(C)=O)c1	-12	98*	·	1
COc1ccc(C2CC(=O)C(c3cccc(OC)c3)=CN2Cc2ccccc2)cc1 (stereo not drawn)	·	·	-1	·
Fc1ccccc1COc1ccc(Br)cc1CNCc1ccncc1	-9	80*	0	-4
CC1CC(C)CN(C2CCN(Cc3cccnc3)CC2)C1 (stereo not drawn)	-9	79*	-2	-4
CCCCOCC1CC(CC#CCN2CCCCC2)C(=O)O1 (stereo not drawn)	-6	78*	0	-4
O=C(N[C@@H](Cc1cccnc1)C(=O)N1CCC[C@H]1C(=O)NCc1ccccc1)c1ccccc1	·	·	0	·
CC(C)OC(=O)n1c(=S)oc2ccccc21	1	-5	1	-1
O=C(c1ccccc1)c1coc2ccc(O)c(Cl)c12	-11	92*	0	-12
CCC(CC)N1CCN(CC2CC=CCC2)CC1 (stereo not drawn)	-34	48	-1	-3
CCOc1cc(N2CCOCC2)c(OCC)cc1NC(=O)COc1ccccc1[N+](=O)[O-]	4	-2	-1	0
CC1(C)CC(=O)C(C2(O)C(=O)N(Cc3ccccc3)c3ccccc32)CO1 (stereo not drawn)	1	12	1	1
COc1ccccc1Cc1c(-c2ccc(Cl)cc2)nc2ccc(C)cn12	·	·	1	·
COc1ccccc1NC(=O)c1ccc(NC(=O)c2cc3c(s2)CCC3)cc1	-6	79*[fluorescence artefact?]	1	-5
Fc1ccc(COc2ccc(Br)cc2CNCc2ccncc2)cc1	-6	84*	2	-11
O=S(=O)(c1ccccc1)N1CCN(CC2CC3C=CC2C3)CC1 (stereo not drawn)	0	6	2	-1
Cc1cc(C)cc(NC(=O)c2cnn(-c3ccccc3)c2C2CCNCC2)c1	-9	-4	0	-8
COc1cccc(CNC(=O)[C@H]2CCCN2)c1	·	·	-1	·
CC(C)C1S/C(=N/N=C/c2ccco2)NC1=O (stereo not drawn)	-7	-5	4.7*	0
OC(COCC1COc2ccccc2O1)CN1CCN(c2ccccc2F)CC1 (stereo not drawn)	4	89*	0	-5
CCCc1nc2ccccc2c(NC(=O)CN(CC)CC)c1CC	18	80*	1	-4
COc1cc2c(c(OC)c1OC)C1(CCCCC1)CC2NS(=O)(=O)C(C)C (stereo not drawn)	·	·	-2	·
SMILES	p-CIP stab down	14-3-3 Bad inh	MsrA inh	MsrA act
CCN(CCO)c1ccc(-n2c(N)c(C(=O)OC)c3nc4ccccc4nc32)cc1	3	87*	2	-3
COc1ccc(C(=O)N2CCCC(C)(C(=O)NS(=O)(=O)C3CC3)C2)c(OC)c1 (stereo not drawn)	·	·	-1	-4
CCOC(=O)C1=C(c2ccccc2)NC(N)=NC1c1ccc(OCc2ccc(Cl)cc2)c(OC)c1 (stereo not drawn)	-7	94*	-1	-6
CC(C)Nc1nc2ccccc2c(=O)[nH]1	-10	90*	0	0
CCOC(=O)C1CCN(Cc2ccc(F)c(Br)c2)CC1	3	23	0	-1
COc1ccccc1CCn1cnc(-c2cccc(Cl)c2)c1CC(C)C	·	·	1	·
COc1cccc(CN(C)C(=O)c2ccc(NC(=O)CC3SC(N4CCCC4)=NC3=O)cc2)c1OC (stereo not drawn)	·	·	0	-4
COc1cc(C[C@H](C)[C@H](C)Cc2ccc3c(c2)OCO3)ccc1O	-3	-8	·	16*
COc1cccc(CNC(=O)C23CN(Cc4ccccc4)CC2C(c2ccc([N+](=O)[O-])cc2)=NO3)c1 (stereo not drawn)	-5	71*	1	-5
